PubChem BioAssay AID1159580 (chemical genetic matrix, 2015)
The whole screen tested about 5,500 compounds, of which about 2,000 (36%) were called active. Another 18% or so got no clear call; they are omitted. Rule as the data show it: active = normalized growth mostly below about 0.91 (no sharp cut-off); inconclusive = no clear call, values can overlap the other calls; inactive = mostly above about 0.92. This is one part of the list.

Assay: chemical genetic growth profiling, strain panel (AID 1159580);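 also: tested at 20 µM; growth read once vehicle control cultures reached saturation at 30 °C; 1 = growth at the plate median or of vehicle wells; lower values mean less growth of the strain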
Conditions: growth OD

Measured: normalized growth

CC(=O)Nc1ccc(O)cc1
active: S. cerevisiae deletion strains, locus YKL068W, stronger effect = lower value 0.936 | S. cerevisiae deletion strains, locus YNL298W, strain CLA4, stronger effect = lower value 0.897 | S. cerevisiae deletion strains, locus YPR141C, strain kar3, stronger effect = lower value 0.911
inactive: S. cerevisiae deletion strains, locus YJR075W, strain HOC1, stronger effect = lower value 1.06 | S. cerevisiae deletion strains, locus YKL009W, strain mrt4, stronger effect = lower value 0.952 | S. cerevisiae deletion strains, locus YKL085W, strain MDH1 (second series), stronger effect = lower value 0.943 | S. cerevisiae deletion strains, locus YKL085W, strain MDH1, stronger effect = lower value 0.943 | S. cerevisiae deletion strains, locus YKL160W, strain elf1, stronger effect = lower value 1.01 | S. cerevisiae deletion strains, locus YKR001C, strain vps1, stronger effect = lower value 0.982 | S. cerevisiae deletion strains, locus YKR026C, strain gcn3, stronger effect = lower value 1.02 | S. cerevisiae deletion strains, locus YKR091W, strain srl3, stronger effect = lower value 1.01 | S. cerevisiae deletion strains, locus YLL001W, strain dnm1, stronger effect = lower value 0.998 | S. cerevisiae deletion strains, locus YLL026W, stronger effect = lower value 1.02 | S. cerevisiae deletion strains, locus YLL041C, strain sdh2, stronger effect = lower value 1.01 | S. cerevisiae deletion strains, locus YLR027C, strain aat2, stronger effect = lower value 1.01 | S. cerevisiae deletion strains, locus YLR039C, strain RIC1, stronger effect = lower value 0.742 | S. cerevisiae deletion strains, locus YLR058C, strain SHM2, stronger effect = lower value 0.984 | S. cerevisiae deletion strains, locus YLR102C, strain apc9, stronger effect = lower value 0.986 | S. cerevisiae deletion strains, locus YLR113W, strain HOG1, stronger effect = lower value 0.974 | S. cerevisiae deletion strains, locus YLR221C, strain rsa3, stronger effect = lower value 0.989 | S. cerevisiae deletion strains, locus YLR258W, strain gsy2, stronger effect = lower value 1.02 | S. cerevisiae deletion strains, locus YLR262C, strain YPT6 (second series), stronger effect = lower value 1.04 | S. cerevisiae deletion strains, locus YLR262C, strain YPT6, stronger effect = lower value 0.772 | S. cerevisiae deletion strains, locus YLR268W, strain sec22, stronger effect = lower value 0.978 | S. cerevisiae deletion strains, locus YLR320W, strain mms22, stronger effect = lower value 1.01 | S. cerevisiae deletion strains, locus YLR330W, strain CHS5, stronger effect = lower value 0.986 | S. cerevisiae deletion strains, locus YLR342W, strain FKS1 (second series), stronger effect = lower value 1.05 | S. cerevisiae deletion strains, locus YLR342W, strain FKS1, stronger effect = lower value 1.03 | S. cerevisiae deletion strains, locus YLR357W, strain rsc2, stronger effect = lower value 1.02 | S. cerevisiae deletion strains, locus YLR370C, strain arc18, stronger effect = lower value 1.01 | S. cerevisiae deletion strains, locus YLR371W, strain rom2, stronger effect = lower value 0.999 | S. cerevisiae deletion strains, locus YLR384C, strain iki3, stronger effect = lower value 1.01 | S. cerevisiae deletion strains, locus YLR418C, strain cdc73, stronger effect = lower value 1.08 | S. cerevisiae deletion strains, locus YML016C, strain PPZ1, stronger effect = lower value 0.975 | S. cerevisiae deletion strains, locus YML032C, strain rad52, stronger effect = lower value 0.971 | S. cerevisiae deletion strains, locus YML120C, strain ndi1, stronger effect = lower value 1.02 | S. cerevisiae deletion strains, locus YML124C, strain tub3, stronger effect = lower value 0.972 | S. cerevisiae deletion strains, locus YMR058W, strain fet3, stronger effect = lower value 1.03 | S. cerevisiae deletion strains, locus YMR078C, strain ctf18, stronger effect = lower value 0.986 | S. cerevisiae deletion strains, locus YMR125W, strain sto1, stronger effect = lower value 1.01 | S. cerevisiae deletion strains, locus YMR129W, stronger effect = lower value 1.01 | S. cerevisiae deletion strains, locus YMR205C, strain PFK2, stronger effect = lower value 1.02 | S. cerevisiae deletion strains, locus YMR223W, strain ubp8, stronger effect = lower value 0.98 | S. cerevisiae deletion strains, locus YMR231W, strain pep5, stronger effect = lower value 1.03 | S. cerevisiae deletion strains, locus YMR307W, strain GAS1, stronger effect = lower value 0.876 | S. cerevisiae deletion strains, locus YNL067W, strain RPL9B, stronger effect = lower value 1.04 | S. cerevisiae deletion strains, locus YNL071W, strain lat1, stronger effect = lower value 1.02 | S. cerevisiae deletion strains, locus YNL153C, strain GIM3, stronger effect = lower value 0.998 | S. cerevisiae deletion strains, locus YNL183C, strain NPR1, stronger effect = lower value 0.955 | S. cerevisiae deletion strains, locus YNL209W, strain ssb2, stronger effect = lower value 1.02 | S. cerevisiae deletion strains, locus YNL233W, strain BNI4, stronger effect = lower value 1.03 | S. cerevisiae deletion strains, locus YNL248C, strain rpa49, stronger effect = lower value 0.998 | S. cerevisiae deletion strains, locus YNL250W, strain rad50, stronger effect = lower value 0.937 | S. cerevisiae deletion strains, locus YNL271C, strain bni1, stronger effect = lower value 0.936 | S. cerevisiae deletion strains, locus YNL307C, strain MCK1, stronger effect = lower value 1.01 | S. cerevisiae deletion strains, locus YNL322C, strain KRE1 (second series), stronger effect = lower value 1.02 | S. cerevisiae deletion strains, locus YNR049C, strain mso1, stronger effect = lower value 1.03 | S. cerevisiae deletion strains, locus YNR052C, strain pop2, stronger effect = lower value 0.974 | S. cerevisiae deletion strains, locus YOL006C, strain TOP1, stronger effect = lower value 1.14 | S. cerevisiae deletion strains, locus YOL012C, strain htz1 0.778 | S. cerevisiae deletion strains, locus YOL147C, strain pex11, stronger effect = lower value 0.98 | S. cerevisiae deletion strains, locus YOR001W, strain rrp6, stronger effect = lower value 1.01 | S. cerevisiae deletion strains, locus YOR061W, strain CKA2, stronger effect = lower value 0.972 | S. cerevisiae deletion strains, locus YOR069W, strain VPS5, stronger effect = lower value 0.984 | S. cerevisiae deletion strains, locus YOR070C, strain gyp1, stronger effect = lower value 1.01 | S. cerevisiae deletion strains, locus YOR080W, strain dia2, stronger effect = lower value 1.03 | S. cerevisiae deletion strains, locus YOR083W, strain WHI5, stronger effect = lower value 0.988 | S. cerevisiae deletion strains, locus YOR106W, strain vam3, stronger effect = lower value 1.01 | S. cerevisiae deletion strains, locus YOR136W, strain idh2, stronger effect = lower value 1.01 | S. cerevisiae deletion strains, locus YOR144C, strain elg1, stronger effect = lower value 0.968 | S. cerevisiae deletion strains, locus YOR184W, strain ser1, stronger effect = lower value 0.998 | S. cerevisiae deletion strains, locus YOR231W, strain MKK1, stronger effect = lower value 0.997 | S. cerevisiae deletion strains, locus YOR265W, strain rbl2, stronger effect = lower value 1.02 | S. cerevisiae deletion strains, locus YOR270C, strain vph1, stronger effect = lower value 1.02 | S. cerevisiae deletion strains, locus YOR290C, strain snf2, stronger effect = lower value 1 | S. cerevisiae deletion strains, locus YOR316C, strain cot1, stronger effect = lower value 0.982 | S. cerevisiae deletion strains, locus YPL051W, strain arl3, stronger effect = lower value 1.01 | S. cerevisiae deletion strains, locus YPL055C, strain LGE1, stronger effect = lower value 1 | S. cerevisiae deletion strains, locus YPL078C, strain atp4, stronger effect = lower value 1.01 | S. cerevisiae deletion strains, locus YPL106C, strain sse1, stronger effect = lower value 1.02 | S. cerevisiae deletion strains, locus YPL240C, strain hsp82, stronger effect = lower value 1.02 | S. cerevisiae deletion strains, locus YPL241C, strain CIN2, stronger effect = lower value 0.981 | S. cerevisiae deletion strains, locus YPL256C, strain CLN2, stronger effect = lower value 0.982 | S. cerevisiae deletion strains, locus YPR119W, strain clb2, stronger effect = lower value 0.973 | S. cerevisiae deletion strains, locus YPR163C, strain tif3, stronger effect = lower value 0.992 | S. cerevisiae deletion strains, locus YPR167C, strain met16, stronger effect = lower value 0.972 | S. cerevisiae deletion strains, strain wtn01, stronger effect = lower value 0.967 | S. cerevisiae strains, strain wild type, stronger effect = lower value 0.953
